# From PubChem
# Most compounds without a hit are left out; they make up all but 1.6% or so of the library.
# SIRT5 block: sirtuin-5 (human) deacylase inhibition | Q9NXA8 | Purified SirT5, succinyl-peptide AMC, trypsin-coupled fluorescence | inhibition, % at 15 µM | hit rate 1.1% among 330,000 | AID 652115; in the data active = inhibition above about 15%; inconclusive = no clear call, values can overlap the other calls
# NSD2 inh: inhibitors of human histone methyltransferase NSD2; hit rate 0.54% among 310,000; inhibition, % at 12.5 µM; O96028; NSD2 peptide methylation, AlphaScreen, 120 min; in the data active = inhibition above about 50%
# SUMO HTRF inh: blocks human SUMOylation mediated by UBC9 | P63279 | HTRF SUMOylation assay, SAE1/SAE2 + UBC9, in vitro | inhibition, % at 35 µM | hit rate 0.36% among 290,000; in the data active = inhibition above about 50%, passing the limit was not always enough; inconclusive = no clear call, values can overlap the other calls
# Target sequence (P63279 whole entry, looked up): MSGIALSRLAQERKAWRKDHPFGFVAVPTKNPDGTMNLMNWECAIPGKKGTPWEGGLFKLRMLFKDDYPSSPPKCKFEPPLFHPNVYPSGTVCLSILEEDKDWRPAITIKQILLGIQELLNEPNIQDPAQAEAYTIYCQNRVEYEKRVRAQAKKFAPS
# Casp6 inh: blocks human caspase-6 cleavage activity | P55212 | purified caspase-6, Z-VEID-R110 cleavage fluorescence | inhibition, % at 12.5 µM | hit rate 0.53% among 350,000 | AID 686996;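 active = mean inhibition across replicates at least about 35%, with every replicate also reaching that limit, limit read from the data; inconclusive = only one of the two criteria met; inactive = neither criterion met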;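 note: 0% = median of neutral control wells and 100% = no fluorescence left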
# Target sequence (P55212 24-179 limits assumed): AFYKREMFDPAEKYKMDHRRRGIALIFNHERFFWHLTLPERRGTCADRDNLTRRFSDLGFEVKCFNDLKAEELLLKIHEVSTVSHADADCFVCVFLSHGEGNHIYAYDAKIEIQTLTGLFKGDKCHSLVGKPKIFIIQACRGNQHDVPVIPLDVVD
# Target sequence (P55212 194-293 limits assumed): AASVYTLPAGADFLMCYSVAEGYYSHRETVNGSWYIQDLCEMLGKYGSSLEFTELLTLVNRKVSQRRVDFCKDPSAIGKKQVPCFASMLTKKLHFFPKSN
# AlphaScreen art: counter-screen for NSD2 inhibitors: AlphaScreen artifacts | shares compounds with NSD2 inh | AlphaScreen artifact counterscreen, preloaded methylated H4 peptide | AC35, µM (series often up to 10 µM), without a hit: at the highest dose activity change, negative = signal loss | hit rate 9.4% among 1,500 | AID 1053174; call rule not given here
# * hit, by the source's call; ? = inconclusive; nt = not tested or not shown.
SMILES,SIRT5 block,NSD2 inh,SUMO HTRF inh,Casp6 inh,AlphaScreen art
Cc1[nH]c(=O)[nH]c1C(=O)CCCCC(=O)O,-1,130*,-7,-4,-5%
C[C@H](CO)N1C[C@H](C)[C@@H](CN(C)Cc2ccccc2)Oc2cc(/C=C/c3ccccc3)ccc2S1(=O)=O,-4,nt,nt,-1,nt
COc1ccc(-c2c3c(nc4sc(C(=O)Nc5cc(C)on5)c(N)c24)CCC3)cc1,nt,52*,-1,nt,5%
CCOc1ccccc1NC(=O)CSc1nc2nc(-c3cccs3)cc(C(F)(F)F)c2c(=O)[nH]1,-7,84*,33,-2,-1%
Cc1ccc(/C=C2/SC(=O)NC2=S)o1,nt,177*,26,nt,-13%
Cc1ccc(-c2nc(Nc3cccc(C)c3)sc2CC(=O)O)cc1,0,nt,22,0,nt
COCCn1c(-c2ccc(OC)cc2)nc2ccccc21,nt,15,-4,nt,nt
Cc1ccccc1OCCSc1nnc(-c2ccncc2)n1C,nt,0,16,nt,nt
C[C@@H]1CCCCO[C@H](CN(C)S(=O)(=O)c2ccc(F)cc2)[C@@H](C)CN([C@@H](C)CO)C(=O)c2cc(NC(=O)CCCN(C)C)ccc2O1,-1,nt,nt,1,nt
COc1cc(/C=C2\C(=O)ON=C2c2ccc(Cl)cc2)ccc1O,7,61*,nt,4,-4%
Cc1ccc(Nc2c([N+](=O)[O-])ccc3nonc23)c(C)c1,-2,1,-10,-3,nt
COCC(=O)Nc1ccc2c(c1)OC[C@@H](C)N(C(=O)COC)C[C@H](C)[C@@H](OC)CN(C)C2=O,nt,nt,nt,0,nt
CCC(=O)N(C)C[C@@H]1Oc2cc(C#Cc3ccccn3)ccc2S(=O)(=O)N([C@@H](C)CO)C[C@@H]1C,-2,nt,nt,2,nt
CN(C)c1ccc(NC2=C(Cl)C(=O)c3ccccc3C2=O)cc1,-2,58*,-8,4,8.8µM*
COc1ccc(S(=O)(=O)Nc2ccc3c(c2)C(=O)N([C@@H](C)CO)C[C@@H](C)[C@H](CN(C)S(=O)(=O)c2ccc(Cl)cc2)OCCCC[C@H](C)O3)cc1,1,nt,nt,1,nt
CC=Cc1ccc2n(c1=O)C[C@@H]1[C@@H](CO)[C@H](C(=O)NCCC)[C@H]2N1C(=O)Nc1cc(F)ccc1F (mixture of isomers),-25,nt,nt,1,nt
Cn1cc2ccc(N)cc2n1,0,87*,98,0,0%
C[C@@H]1CCCCO[C@H](CN(C)C(=O)Nc2cccc3ccccc23)[C@@H](C)CN([C@@H](C)CO)C(=O)c2cc(NC(=O)CCCN(C)C)ccc2O1,-9,nt,nt,-2,nt
N#C[C@H]1N[C@H](CO)[C@@H]1c1ccc(-c2ccccc2F)cc1,5,nt,nt,-2,nt
CC(C)(C)C1CCC2(CC1)C(Nc1cccc(C(F)(F)F)c1)=NC(=S)N2CC#N (stereo unspecified),nt,64*,-6,nt,2%
C[n+]1cccc2c(Br)ccc([O-])c21,-1,104*,100,53*,-1%
CCCCn1c(NS(=O)(=O)c2ccc(C)cc2)c(S(=O)(=O)c2ccccc2)c2nc3ccccc3nc21,nt,127*,100*,-3,-1%
O=C(O)COc1ccccc1/C=N/Nc1ccc(S(=O)(=O)Nc2ccc(Cl)cc2)cc1[N+](=O)[O-],7,50*,21,24,-13%
CCN(C(=O)/C=C/c1ccc2c(c1)OCO2)c1ccccc1,nt,62*,-4,nt,3%
CC(=O)N(C)C[C@H]1Oc2ncc(C#Cc3ccccc3)cc2C(=O)N([C@H](C)CO)C[C@H]1C,-1,nt,nt,0,nt
SMILES,SIRT5 block,NSD2 inh,SUMO HTRF inh,Casp6 inh,AlphaScreen art
CC(NC(=O)c1cccc(Br)c1)c1ccccc1 (stereo unspecified),-4,96*,-14,0,0%
C[C@@H]1CN([C@@H](C)CO)C(=O)c2cc(-c3cccnc3)cnc2O[C@@H]1CN(C)C(=O)NC1CCCC1,0,nt,nt,0,nt
O=C(NC[C@@H]1CC[C@H]2[C@H](CN2Cc2ccc(Oc3ccccc3)cc2)O1)C1CCOCC1,-2,nt,nt,-2,nt
O=C(COc1ncnc2c(Cl)cc(Cl)cc12)N1CCCCC1,-4,53*,7,-1,-7%
COc1ccc(S(=O)(=O)Nc2ccc3c(c2)C(=O)N([C@@H](C)CO)C[C@H](C)[C@@H](CN(C)C(=O)CCC(F)(F)F)OCCCC[C@H](C)O3)cc1,7,nt,nt,-1,nt
O=C(N[C@@H]1CC[C@@H](CCNS(=O)(=O)c2cccc(Cl)c2)O[C@H]1CO)c1ccc(F)cc1,-4,nt,nt,2,nt
O=C(CN1CCC(C(=O)c2ccc3c(c2)OCCO3)CC1)NCc1ccccc1,0,65*,-4,3,1%
CC(=O)N(C)C[C@@H]1Oc2ncc(C#Cc3ccncc3)cc2C(=O)N([C@H](C)CO)C[C@H]1C,0,nt,nt,1,nt
Cc1cc(C)n(-c2ncccc2[N+](=O)[O-])n1,2,52*,6,-1,-7%
O=C1CCN2C=Nc3cccc4ccc1c2c34,nt,115*,66*,nt,3%
O=C(O)CN1C(=O)/C(=C/c2ccc(SCc3ccccc3)o2)SC1=S,6,54*,nt,52*,-6%
Cc1nc(NC(=O)CSc2cc(C)c3ccccc3n2)c(Cl)cc1Cl,nt,-1,-6,nt,nt
COc1ccc(C#Cc2ccc([C@H]3[C@@H](CO)N4C(=O)CN(C(=O)c5cccnc5)C[C@H]34)cc2)cc1,3,nt,nt,-1,nt
Nc1ccc(N=Nc2ccccc2O)c(N)c1,6,54*,nt,0,-16%
Cc1cc(/C=N/NC(=O)c2cccc(N(C)C)c2)c(C)n1-c1cc(C(=O)O)cc(C(=O)O)c1,20*,55*,31,35,-4%
CC(NC1=CC(=O)c2cccnc2C1=O)C(O)c1ccccc1 (stereo unspecified),-1,114*,nt,100*,1%
CN(C)C(=O)[C@@H]1[C@@H](CO)[C@@H]2Cn3c(ccc(-c4ccccc4)c3=O)[C@H]1N2C(=O)C1CCC1,-32,nt,nt,-1,nt
O=C(c1ccc2c(c1)OCO2)C1CCCN(Cc2ccc3cccc(F)c3n2)C1 (stereo unspecified),nt,51*,14,nt,-5%
CCOc1ccccc1N(CC(=O)NCCc1ccc(OC)c(OC)c1)S(=O)(=O)c1ccccc1,-2,55*,-3,3,0%
COc1ccc(C(=O)Cc2nnc(C)s2)cc1,nt,69*,-7,nt,2%
CCSc1nnc(NC(=O)c2ccc3ccccc3n2)s1,nt,1,-46,nt,nt
COC(=O)CN1C(=O)COc2ccc(S(=O)(=O)N3CCCC3)cc21,-3,3,6,0,nt
CCc1ccc(S(=O)(=O)Nc2cc(SCC(=O)O)c(O)c3ccccc23)cc1,1,113*,101*,67*,-10%
Cc1cccc(OCC(=O)Nc2ncn[nH]2)c1C,13,98*,23,-1,-6%
COCCN(C(=O)CNC(=O)c1ccco1)C(C(=O)NC1CCCC1)c1ccc(OC)cc1 (stereo unspecified),-5,110*,3,0,-2%
N#Cc1c(N)n(-c2ccc(C(=O)O)cc2)c2nc3ccccc3nc12,-64,74*,50,7,-6%
COc1ccc(-c2nc(-c3ccccn3)ncc2S(C)(=O)=O)cc1,-3,-3,15,1,nt
CC1C(=O)Nc2ccccc2N1C(=O)c1ccc(O)cc1 (stereo unspecified),-3,-1,-8,-3,nt
CCN(CC)C(=O)CSc1nc2ccccc2c(=O)n1CCC(=O)NCc1ccc(F)cc1,nt,121*,-1,nt,0%
O=C(O)c1ccc2c(c1)C1C=CCC1C(c1ccncc1)N2 (stereo unspecified),-2,20,48,2,nt
